From PubChem BioAssay come the findings set out here.

Structures are written as SMILES. Values without a mark were called inactive. No rule for the calls is given here.

The experiment deals with Pantothenate synthetase (Mycobacterium tuberculosis (strain ATCC 25618 / H37Rv)) (UniProt P9WIL5). Briefly: Recombinant Mtb pantothenate synthetase (PanC) inhibitors, coupled enzyme, confirmatory (AID 375).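 Also: 0% = full reaction with vehicle and 100% = no enzyme background.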 Particulars: coupled enzyme assay; at 10 µM, active compounds read high.
Pantothenate synthetase (Mycobacterium tuberculosis (strain ATCC 25618 / H37Rv)), sequence (P9WIL5 whole entry, looked up): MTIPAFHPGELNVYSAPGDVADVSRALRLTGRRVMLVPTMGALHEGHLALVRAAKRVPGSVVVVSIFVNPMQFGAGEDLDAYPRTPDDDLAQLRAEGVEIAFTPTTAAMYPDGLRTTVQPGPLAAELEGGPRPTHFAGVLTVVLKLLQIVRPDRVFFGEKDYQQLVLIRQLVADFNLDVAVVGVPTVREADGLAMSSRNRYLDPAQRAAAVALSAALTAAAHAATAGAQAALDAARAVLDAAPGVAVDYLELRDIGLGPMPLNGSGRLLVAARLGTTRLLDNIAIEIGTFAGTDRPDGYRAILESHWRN
With `CCCCn1c(SCc2cccnc2)nc2c1c(=O)n(C)c(=O)n2C`, the inhibition was 0%.

In the case of `Cc1ccc(S(=O)(=O)N2CCN(C(=O)N3CCOCC3)C2C)cc1` (stereo not given), the inhibition is 0%.

Consider `O=C1[C@@H]2C(c3ccccc3Cl)=NO[C@@H]2C(=O)N1Cc1ccccc1`, for which the inhibition was 0%.

For `CCC(C(=O)Nc1ccccc1C(=O)N1CCCC1)N1C(=O)c2ccccc2C1=O` (stereo not given), the inhibition is 6%.

Regarding `CC(C)NC(=O)Nc1cccs1`, the inhibition was 9%.

With `COC(=O)c1ccc2c(=O)n(CC3CCCO3)c(=S)[nH]c2c1` (stereo not given), the inhibition is 0%.

As to `CCCCC(CC)C(=O)Nc1ccc(Cl)cn1` (stereo not given), the inhibition is 8%.

In the case of `CC(=O)Nc1ccc(S(=O)(=O)N(CC(=O)O)Cc2ccccc2)cc1`, the inhibition was 7%.

Turning to `CCN(C(=O)c1cccs1)c1nnc(-c2ccncc2)s1`, the inhibition is 0%.

Regarding `Cc1cnc(C(=O)Nc2ccc(N3CCOCC3)cc2)cn1`, the inhibition is 4%.

On to `O=C(O)CCNc1nc(-c2ccccc2)nc2ccccc12`, for which the inhibition was 3%.

Consider `CCN(CCCCOC(=O)c1ccc(OC)c(OC)c1)C(C)Cc1ccc(OC)cc1` (stereo not given), for which the inhibition was 9%.

`O=C(NC(C(=O)c1ccccc1)N1CCOCC1)c1cccs1` (stereo not given): the inhibition is 0%.

For the compound `CCOc1ccccc1-n1c(SCC(=O)NC(C)CC)nnc1-c1ccoc1C` (stereo not given), the inhibition is 0%.

Take `CN(C)S(=O)(=O)c1ccc2c(c1)c(=O)c(C(=O)NCCCN1CCCCCC1)cn2C`: the inhibition was 0%.

In the case of `O=C(O)C1CCCCC1C(=O)NCCc1ccccc1` (stereo not given), the inhibition is 0%.

In the case of `CCc1ccccc1NC(=O)CSc1ncn[nH]1`, the inhibition was 0%.

For `COc1ccc(-c2noc(COc3ccc(C)c(C)c3)n2)cc1OC`, the inhibition is 0%.

Consider `CCSc1nnc(NC(=O)c2ccccn2)s1`, for which the inhibition is 1%.

For `CC12CN3CC(C)(CN(C1)C3c1ccc(Br)cc1)C2` (stereo not given), the inhibition was 0%.

As to `COc1ccc(CNc2oc(COc3ccccc3Cl)nc2C#N)cc1`, the inhibition is 0%.

For the compound `O=S(=O)(c1ccc(F)c(Cl)c1)N1CCCC1`, the inhibition is 0%.

Take `CCN(CC)C(=O)COc1ccc2oc(C)c(C(=O)OC(C)C)c2c1`: the inhibition was 4%.

On to `O=C(CCc1nc2ccccc2s1)OCC(=O)N1CCN(C(=O)c2ccco2)CC1`, for which the inhibition is 4%.

In the case of `CN1/C(=C\C(=O)C(F)F)C(C)(C)c2ccccc21`, the inhibition was 0%.

As to `Cc1ccc2nc(NC(=O)Cn3cc4c(n3)CCCCC4)sc2c1`, the inhibition was 0%.

Take `c1ccc2ncc(-n3cnnn3)cc2c1`: the inhibition was 0%.

With `CCSCc1nnc(SCC(=O)Nc2cccc(SC)c2)n1C`, the inhibition is 4%.

Turning to `CCCCCc1c(C)nc(Nc2nc(C)c3cc(OC)ccc3n2)[nH]c1=O`, the inhibition is 0%.

Take `CCN(CC)C(c1ccc(C)cc1)c1nnnn1C1CCCCC1` (stereo not given): the inhibition was 0%.

As for `C(=N/n1c2ccccc2c2ccccc21)/c1ccco1`, the inhibition was 0%.

As to `COc1ccc(NC(=O)NCCN2C(=O)C3C4C=CC(C4)C3C2=O)cc1` (stereo not given), the inhibition is 1%.

For `COc1ccc(OC)c(NC(=O)c2cn(C)c(=O)c3cc(OC)c(OC)cc23)c1`, the inhibition is 1%.

On to `Cc1nc(NC(=O)c2ccccc2)sc1-c1csc(NCc2ccco2)n1`, for which the inhibition is 0%.

Take `CCn1ncc(C2=NOC(C(=O)NCc3ccc(Cl)cc3)C2)c1C` (stereo not given): the inhibition was 0%.

For the compound `c1ccc(-c2cc(CSc3nc4ccccc4[nH]3)on2)cc1`, the inhibition is 0%.

As to `Cc1nc2ccc(N3C(=O)CCC3=O)cc2[nH]1`, the inhibition is 5%.

Consider `COc1cc(C(=O)Nc2cc(-c3ccccc3)[nH]n2)cc(OC)c1OC`, for which the inhibition is 5%.

As for `CCC(C)NC(=O)c1cc(-c2ccc(OC)cc2)on1` (stereo not given), the inhibition was 0%.

In the case of `Cc1cc(C)nc(SCC(=O)Nc2ccc(S(=O)(=O)Nc3nccs3)cc2)n1`, the inhibition is 0%.
